{
  "source": "the supplement of paper PMC11417369",
  "note": "Whole data set: some 25,000 sequences, median “ln(normalized median fluorescence intensity)” near 7.1, cut for the highest 2% near 10. The list comes from a sample in which the highest values are over-represented; it also holds similar and randomly drawn sequences.",
  "data": [
    {"tested_on": "PfSIP2 AP2 domain 1 (GST-tagged)", "assay": "gcPBM binding intensity (ln(normalized median fluorescence intensity)); higher = stronger DNA binding", "procedure,_shortened": "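After 1 h on an Agilent 4 × 180k array of primer-extended double-stranded 36-bp intergenic genomic probes and negative controls, bound GST-tagged P. falciparum DNA-binding domains were detected with Alexa488 anti-GST antibody and scanned at 488 nm. The domains had been expressed in E. coli, and binding took place in 1× PBS with 1% milk, 0.2 mg/ml BSA, 0.5% salmon testes DNA and 0.03% Triton X-100. Binding intensity is the highest Masliner-normalised natural-log median intensity across replicate spots of either probe orientation.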", "values": [
      {"sequence": "ATTTTGTGTAGTGATGCATGTTATATATATATTTGA [TGCATGCA_site422]", "gcPBM binding intensity (ln)": 7.33},
      {"sequence": "CATATTTACTATCACACACACGATATATATAAATAT [CACACA_site1241]", "gcPBM binding intensity (ln)": 7.25},
      {"sequence": "AAATAAAAGATATTTTTACACACTTTTGATGAGATC [CACACA_site9000]", "gcPBM binding intensity (ln)": 6.75},
      {"sequence": "TGCCCTTTGGTTATAACACACATGCACACGTAAATA [CACACA_site7750]", "gcPBM binding intensity (ln)": 7.71},
      {"sequence": "AAAATACATGGACACACACACACACCGATATATATA [CACACA_site5885]", "gcPBM binding intensity (ln)": 7.4},
      {"sequence": "AAAAAAAAAAAAAAAGTGCATATATAAATATTGTAT [GTGCAC_site9459]", "gcPBM binding intensity (ln)": 9.58},
      {"sequence": "TATTTTTTTACATATTGTACATAATATAAAACTTAC [XGTACX_site8273]", "gcPBM binding intensity (ln)": 7.17},
      {"sequence": "ATGCACTCATTGTGCACACGCATATTACGAAAAGAA [CACACA_site2638]", "gcPBM binding intensity (ln)": 10.2},
      {"sequence": "AAATACATAACTTAAAATTTGTTCATATCTATACAT [TGCATGCA_negctrl_site249]", "gcPBM binding intensity (ln)": 6.94},
      {"sequence": "AGGATAAAAGTTATGGTGCATTAACCTATTTAAATA", "gcPBM binding intensity (ln)": 10.2},
      {"sequence": "CATATAAATAGACACACACACACATATAAATAAATA [CACACA_site7156]", "gcPBM binding intensity (ln)": 7.23},
      {"sequence": "ATATATGTATTTAATACACACAAAACTTTCATTCCA [CACACA_site3531]", "gcPBM binding intensity (ln)": 6.9},
      {"sequence": "TAGTTTTTTATAAAATTATTTATATAAAGGTAAAAA [CACACA_negctrl_site490]", "gcPBM binding intensity (ln)": 7.1},
      {"sequence": "TTTGAAAAGTATGAGGTGCAAAAAATGTAATGAAAT", "gcPBM binding intensity (ln)": 10.2},
      {"sequence": "AATATAATATTATATAGTACATATTTCTTTTATTTT [XGTACX_site22]", "gcPBM binding intensity (ln)": 6.82},
      {"sequence": "TCAAAAGAATAATTGGTGCAAATTATATAATATAAT [GTGCAC_site9804]", "gcPBM binding intensity (ln)": 10.2},
      {"sequence": "TATAATATTTGGTGCACACAAATTAACAACTGTTTA [CACACA_site3742]", "gcPBM binding intensity (ln)": 11.7},
      {"sequence": "TAAATTGGTGCAAAGTGTACATATATATCTTTCCTA [XGTACX_site5458]", "gcPBM binding intensity (ln)": 11.4},
      {"sequence": "AATAATAATAGAAACACACACACATTTTTAAGAATA [CACACA_site6692]", "gcPBM binding intensity (ln)": 6.74},
      {"sequence": "AGTACAGACATAGACACACACACACCCATAAAAAAA [CACACA_site1515]", "gcPBM binding intensity (ln)": 7.24},
      {"sequence": "TTTTATTTATTATTATGTACACACTATATTAAAACA [XGTACX_site1265]", "gcPBM binding intensity (ln)": 7.13},
      {"sequence": "TTTTTGTTACCTATTGTGCACTTCATATAAATTAAA", "gcPBM binding intensity (ln)": 10.8},
      {"sequence": "GTTCAATTATTTTTATGTACATATATTTTTTTCTTT [XGTACX_site2505]", "gcPBM binding intensity (ln)": 7.46},
      {"sequence": "ATATTTTTATTAGTAGTGCAATTTAGTGTATATATA [GTGCAC_site9542]", "gcPBM binding intensity (ln)": 8.39},
      {"sequence": "AATGTACACGCACCCACACACAAACAAATATAAATA [CACACA_site7319]", "gcPBM binding intensity (ln)": 10.3},
      {"sequence": "ATTTATTTCTTGTTAGTGCACTTTCTTTGGTAAAAT", "gcPBM binding intensity (ln)": 11.1},
      {"sequence": "TTGTTCTTTTTTTTTTTATTTTTTAATTTGAAAAGA [CACACA_negctrl_site209]", "gcPBM binding intensity (ln)": 7.03},
      {"sequence": "TAAAAATAAATAAATACATGCACCAAAAATAAATTT [TGCATGCA_site801]", "gcPBM binding intensity (ln)": 10.2},
      {"sequence": "TATGGAATAAATTTATCCATACATCTTATAACATAT [XGTACX_negctrl_site500]", "gcPBM binding intensity (ln)": 6.78},
      {"sequence": "ATATCAATTTTTGGTGGTACGTAGGAAGTTTCAGAA [XGTACX_site6881]", "gcPBM binding intensity (ln)": 7.4},
      {"sequence": "TATGTTTTTACGTGTGTGCACTTTGTAGAGATAAGT", "gcPBM binding intensity (ln)": 10.7},
      {"sequence": "AATATAATATAATGCACACATAAAAAAAAAAAAATC [CACACA_site1303]", "gcPBM binding intensity (ln)": 7.43},
      {"sequence": "TTTATGCACGCGTGCACACACATATGAAAAAAGGTA [CACACA_site3315]", "gcPBM binding intensity (ln)": 10.4},
      {"sequence": "AGGAAAAACTTGAATGCATGCGCACATTCTAGTTTG [TGCATGCA_site776]", "gcPBM binding intensity (ln)": 6.99},
      {"sequence": "TATATGGAGAGATATGCACACTGTATGAATGCCCCC [CACACA_site8853]", "gcPBM binding intensity (ln)": 9.32},
      {"sequence": "GCATATGATGAGCATATAATCATAAGAAAAAAAAAA [CACACA_negctrl_site701]", "gcPBM binding intensity (ln)": 6.72},
      {"sequence": "ATCATTTGCATACGCACACACACATAAAAAGAAAAA [CACACA_site355]", "gcPBM binding intensity (ln)": 7.54},
      {"sequence": "TATATTTCTTCTATAACATGCAGATATATGAAAATA [TGCATGCA_site971]", "gcPBM binding intensity (ln)": 7.11},
      {"sequence": "ATATACATATATATATGTACTGAAAAGAAAAGAATT [XGTACX_site150]", "gcPBM binding intensity (ln)": 7.08},
      {"sequence": "TATGTAAAAAGAGAAAAAAAAAAGAACGATAATTTC [CACACA_negctrl_site946]", "gcPBM binding intensity (ln)": 6.58},
      {"sequence": "AACAAATATATTAACACACAAACATATAAACCAATG [CACACA_site3970]", "gcPBM binding intensity (ln)": 7.19},
      {"sequence": "CTATTGTTAAATATAATACACACGTTTTTAAAAATA [CACACA_site2183]", "gcPBM binding intensity (ln)": 6.97},
      {"sequence": "TAATCATAACTTGATACGCACACGTTATATAAATAA [CACACA_site1579]", "gcPBM binding intensity (ln)": 7.02},
      {"sequence": "CCATTAAGACACATTGCACACGTGCACCCATAGAAA [CACACA_site4388]", "gcPBM binding intensity (ln)": 12.4},
      {"sequence": "GGTATACATATTAAATGTACATATTTTAACAATAAG [XGTACX_site4868]", "gcPBM binding intensity (ln)": 7.1},
      {"sequence": "TATATATATATATATGCATGTACATATATTTGTTAT [TGCATGCA_site379]", "gcPBM binding intensity (ln)": 9.76},
      {"sequence": "TGATTCTGTCATGGTGCACACCAGAACCATTATAAA [CACACA_site1965]", "gcPBM binding intensity (ln)": 11.9},
      {"sequence": "GACTGAACAACATAATGTACATTTATAAGTATATAT [XGTACX_site3813]", "gcPBM binding intensity (ln)": 7.15},
      {"sequence": "GAATAATATGGACATACACACATATACATACCTATA [CACACA_site7075]", "gcPBM binding intensity (ln)": 7.25},
      {"sequence": "TATAAAAAAAATTGCACACATATTATACAGGACGAC [CACACA_site701]", "gcPBM binding intensity (ln)": 7.96},
      {"sequence": "AAAAAATAAAAAATATGTACACATTCAAAATTTTAC [XGTACX_site8479]", "gcPBM binding intensity (ln)": 6.91},
      {"sequence": "AATATAATATAATGCACACATAAAAAAAAAAAAAAA [CACACA_site304]", "gcPBM binding intensity (ln)": 7.47},
      {"sequence": "ATTATTAAAATGATATGTACGCACATAATATACATA [XGTACX_site3236]", "gcPBM binding intensity (ln)": 7.06},
      {"sequence": "AAAAGAAAATTAAATTAACACACATAAATATATATA [CACACA_site8482]", "gcPBM binding intensity (ln)": 7.27},
      {"sequence": "TCTTATGAATATCCCCGTACACATATATTTCTTATA [XGTACX_site6877]", "gcPBM binding intensity (ln)": 7.22},
      {"sequence": "TTATATTAATTTTGTTGTACTATTTGTGCATTAAAT [XGTACX_site4790]", "gcPBM binding intensity (ln)": 7.42},
      {"sequence": "TGCACGCACAGACACACACACAACTAAAAAATAATG [CACACA_site7250]", "gcPBM binding intensity (ln)": 7.33}
    ]}
  ]
}
